Test [1] addresses T1, Serine/threonine-protein kinase Nek9 (Homo sapiens) (UniProt Q8TD19).
T1 sequence (whole entry): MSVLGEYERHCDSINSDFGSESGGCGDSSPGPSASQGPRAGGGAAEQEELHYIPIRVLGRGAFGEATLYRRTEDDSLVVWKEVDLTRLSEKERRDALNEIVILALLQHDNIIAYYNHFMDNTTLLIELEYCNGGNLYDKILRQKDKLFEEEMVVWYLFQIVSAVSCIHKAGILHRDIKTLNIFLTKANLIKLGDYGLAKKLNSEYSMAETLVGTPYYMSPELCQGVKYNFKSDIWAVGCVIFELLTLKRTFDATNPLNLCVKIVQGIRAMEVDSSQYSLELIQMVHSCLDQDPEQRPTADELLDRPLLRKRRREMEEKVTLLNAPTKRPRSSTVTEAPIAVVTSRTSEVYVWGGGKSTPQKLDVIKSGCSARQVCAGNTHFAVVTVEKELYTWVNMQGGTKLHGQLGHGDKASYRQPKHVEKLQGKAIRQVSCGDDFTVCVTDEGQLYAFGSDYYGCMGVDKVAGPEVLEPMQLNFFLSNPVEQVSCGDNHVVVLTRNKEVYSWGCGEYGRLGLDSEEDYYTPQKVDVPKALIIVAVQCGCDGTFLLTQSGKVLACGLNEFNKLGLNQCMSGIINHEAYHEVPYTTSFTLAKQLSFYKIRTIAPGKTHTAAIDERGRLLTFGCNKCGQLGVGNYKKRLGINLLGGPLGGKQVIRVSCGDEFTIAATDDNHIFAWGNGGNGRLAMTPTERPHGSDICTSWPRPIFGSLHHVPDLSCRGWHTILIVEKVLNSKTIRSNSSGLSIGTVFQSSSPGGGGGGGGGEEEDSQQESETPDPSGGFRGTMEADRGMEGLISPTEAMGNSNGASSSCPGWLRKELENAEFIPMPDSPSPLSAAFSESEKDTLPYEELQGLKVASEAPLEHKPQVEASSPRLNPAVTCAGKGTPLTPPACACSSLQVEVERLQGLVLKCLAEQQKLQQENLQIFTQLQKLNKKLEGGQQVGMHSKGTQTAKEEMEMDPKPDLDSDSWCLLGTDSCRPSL
To be noted: at 1 µM.

Test [2] deals with Serine/threonine-protein kinase PLK1 (Homo sapiens) (UniProt P53350). The settings on record: at 0.1 µM.
The target is the same in test [3]. The settings on record: at 1 µM.
Test [4] deals with T2, Dual specificity protein kinase TTK (Homo sapiens) (UniProt P33981).
T2 sequence (whole entry): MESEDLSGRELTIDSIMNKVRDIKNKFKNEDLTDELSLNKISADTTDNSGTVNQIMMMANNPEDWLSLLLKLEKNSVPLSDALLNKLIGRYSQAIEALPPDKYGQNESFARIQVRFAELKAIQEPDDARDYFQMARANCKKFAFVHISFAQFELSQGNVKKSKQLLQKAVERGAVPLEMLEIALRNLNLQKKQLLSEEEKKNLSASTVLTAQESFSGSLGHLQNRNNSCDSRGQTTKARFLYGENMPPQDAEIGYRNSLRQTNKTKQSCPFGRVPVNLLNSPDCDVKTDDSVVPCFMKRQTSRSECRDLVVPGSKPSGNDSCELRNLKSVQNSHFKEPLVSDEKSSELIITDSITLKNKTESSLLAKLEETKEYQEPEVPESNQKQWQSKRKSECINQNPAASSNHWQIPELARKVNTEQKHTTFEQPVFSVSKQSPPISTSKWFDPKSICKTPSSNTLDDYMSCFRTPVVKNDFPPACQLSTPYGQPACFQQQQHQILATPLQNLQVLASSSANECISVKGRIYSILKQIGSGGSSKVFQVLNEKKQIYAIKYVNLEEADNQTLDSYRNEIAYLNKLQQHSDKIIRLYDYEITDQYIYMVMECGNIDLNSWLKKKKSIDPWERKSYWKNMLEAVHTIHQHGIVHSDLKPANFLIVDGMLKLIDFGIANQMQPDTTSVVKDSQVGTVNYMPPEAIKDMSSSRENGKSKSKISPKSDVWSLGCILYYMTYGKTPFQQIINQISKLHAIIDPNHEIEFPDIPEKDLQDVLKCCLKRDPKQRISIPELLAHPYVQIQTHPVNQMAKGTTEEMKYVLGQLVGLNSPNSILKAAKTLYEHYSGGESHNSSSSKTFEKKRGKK
The settings on record: at 0.1 µM.

Test [5] concerns T3, Receptor-type tyrosine-protein kinase FLT3 (Homo sapiens), P36888 [D835Y].
T3 sequence (whole entry): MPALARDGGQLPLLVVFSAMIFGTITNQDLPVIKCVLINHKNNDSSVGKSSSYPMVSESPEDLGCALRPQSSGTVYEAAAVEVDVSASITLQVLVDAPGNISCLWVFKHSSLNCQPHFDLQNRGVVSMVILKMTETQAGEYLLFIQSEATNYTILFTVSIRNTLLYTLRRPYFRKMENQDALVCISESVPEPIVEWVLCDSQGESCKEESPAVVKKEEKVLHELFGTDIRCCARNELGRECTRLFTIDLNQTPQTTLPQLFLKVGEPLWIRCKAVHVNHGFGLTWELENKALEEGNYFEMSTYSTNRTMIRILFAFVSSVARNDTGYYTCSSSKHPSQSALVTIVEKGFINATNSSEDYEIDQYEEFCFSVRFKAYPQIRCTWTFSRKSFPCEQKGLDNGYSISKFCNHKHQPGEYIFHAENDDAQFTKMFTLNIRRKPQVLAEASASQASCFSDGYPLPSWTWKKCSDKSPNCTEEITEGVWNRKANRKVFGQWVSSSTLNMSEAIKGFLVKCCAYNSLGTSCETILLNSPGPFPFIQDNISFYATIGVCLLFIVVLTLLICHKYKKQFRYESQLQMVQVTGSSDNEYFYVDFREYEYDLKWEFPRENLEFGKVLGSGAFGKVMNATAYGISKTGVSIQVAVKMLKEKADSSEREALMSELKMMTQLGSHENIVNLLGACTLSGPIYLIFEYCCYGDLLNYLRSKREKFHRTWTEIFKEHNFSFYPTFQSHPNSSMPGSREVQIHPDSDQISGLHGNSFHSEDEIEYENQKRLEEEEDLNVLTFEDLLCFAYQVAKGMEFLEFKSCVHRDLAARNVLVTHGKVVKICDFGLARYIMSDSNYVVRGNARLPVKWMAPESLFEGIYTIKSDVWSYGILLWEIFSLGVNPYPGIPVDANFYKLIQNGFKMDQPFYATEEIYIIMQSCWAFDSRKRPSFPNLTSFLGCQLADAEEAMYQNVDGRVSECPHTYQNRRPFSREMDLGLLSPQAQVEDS
To be noted: at 1 µM.

The target in test [6] is Vascular endothelial growth factor receptor 3 (Homo sapiens) (UniProt P35916). To be noted: at 0.1 µM.
The target is the same in test [7]. To be noted: at 1 µM.
The target of test [8] is Macrophage colony-stimulating factor 1 receptor (Homo sapiens) (UniProt P07333). The settings on record: at 0.1 µM.
Test [9] shares this target. The settings on record: at 1 µM.
Test [10] deals with Tyrosine-protein kinase Fyn (Homo sapiens) (UniProt P06241). The settings on record: at 0.1 µM.

One may read the inhibition as the drop in the measured response relative to a control, in per cent.

Molecules are shown by their SMILES.

Chain of Macrophage colony-stimulating factor 1 receptor (Homo sapiens) (P07333 whole entry): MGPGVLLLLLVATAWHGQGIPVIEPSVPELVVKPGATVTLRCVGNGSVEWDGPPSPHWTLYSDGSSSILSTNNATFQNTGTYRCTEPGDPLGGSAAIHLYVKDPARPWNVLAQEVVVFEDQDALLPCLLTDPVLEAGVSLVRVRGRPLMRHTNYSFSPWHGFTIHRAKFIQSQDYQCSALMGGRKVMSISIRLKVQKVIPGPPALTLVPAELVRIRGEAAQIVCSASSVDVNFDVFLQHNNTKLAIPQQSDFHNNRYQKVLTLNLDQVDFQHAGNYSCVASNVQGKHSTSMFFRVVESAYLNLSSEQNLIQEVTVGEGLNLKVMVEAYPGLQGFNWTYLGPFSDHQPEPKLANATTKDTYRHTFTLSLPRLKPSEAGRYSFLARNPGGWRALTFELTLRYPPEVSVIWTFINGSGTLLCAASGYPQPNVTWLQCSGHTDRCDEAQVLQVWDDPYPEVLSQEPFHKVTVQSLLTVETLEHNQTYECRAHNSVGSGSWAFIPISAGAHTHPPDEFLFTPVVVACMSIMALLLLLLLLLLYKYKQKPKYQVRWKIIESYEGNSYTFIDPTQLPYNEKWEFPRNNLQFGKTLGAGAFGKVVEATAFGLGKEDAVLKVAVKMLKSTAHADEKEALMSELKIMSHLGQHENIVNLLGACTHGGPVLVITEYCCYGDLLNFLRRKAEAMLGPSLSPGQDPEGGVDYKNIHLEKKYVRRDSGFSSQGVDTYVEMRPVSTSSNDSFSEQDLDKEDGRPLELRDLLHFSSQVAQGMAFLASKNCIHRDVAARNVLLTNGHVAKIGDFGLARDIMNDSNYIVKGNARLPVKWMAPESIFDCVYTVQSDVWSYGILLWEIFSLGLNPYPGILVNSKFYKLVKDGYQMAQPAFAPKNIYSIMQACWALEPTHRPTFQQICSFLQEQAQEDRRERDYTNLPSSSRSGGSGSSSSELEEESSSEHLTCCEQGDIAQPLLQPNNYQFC
Chain of Vascular endothelial growth factor receptor 3 (Homo sapiens) (P35916 whole entry): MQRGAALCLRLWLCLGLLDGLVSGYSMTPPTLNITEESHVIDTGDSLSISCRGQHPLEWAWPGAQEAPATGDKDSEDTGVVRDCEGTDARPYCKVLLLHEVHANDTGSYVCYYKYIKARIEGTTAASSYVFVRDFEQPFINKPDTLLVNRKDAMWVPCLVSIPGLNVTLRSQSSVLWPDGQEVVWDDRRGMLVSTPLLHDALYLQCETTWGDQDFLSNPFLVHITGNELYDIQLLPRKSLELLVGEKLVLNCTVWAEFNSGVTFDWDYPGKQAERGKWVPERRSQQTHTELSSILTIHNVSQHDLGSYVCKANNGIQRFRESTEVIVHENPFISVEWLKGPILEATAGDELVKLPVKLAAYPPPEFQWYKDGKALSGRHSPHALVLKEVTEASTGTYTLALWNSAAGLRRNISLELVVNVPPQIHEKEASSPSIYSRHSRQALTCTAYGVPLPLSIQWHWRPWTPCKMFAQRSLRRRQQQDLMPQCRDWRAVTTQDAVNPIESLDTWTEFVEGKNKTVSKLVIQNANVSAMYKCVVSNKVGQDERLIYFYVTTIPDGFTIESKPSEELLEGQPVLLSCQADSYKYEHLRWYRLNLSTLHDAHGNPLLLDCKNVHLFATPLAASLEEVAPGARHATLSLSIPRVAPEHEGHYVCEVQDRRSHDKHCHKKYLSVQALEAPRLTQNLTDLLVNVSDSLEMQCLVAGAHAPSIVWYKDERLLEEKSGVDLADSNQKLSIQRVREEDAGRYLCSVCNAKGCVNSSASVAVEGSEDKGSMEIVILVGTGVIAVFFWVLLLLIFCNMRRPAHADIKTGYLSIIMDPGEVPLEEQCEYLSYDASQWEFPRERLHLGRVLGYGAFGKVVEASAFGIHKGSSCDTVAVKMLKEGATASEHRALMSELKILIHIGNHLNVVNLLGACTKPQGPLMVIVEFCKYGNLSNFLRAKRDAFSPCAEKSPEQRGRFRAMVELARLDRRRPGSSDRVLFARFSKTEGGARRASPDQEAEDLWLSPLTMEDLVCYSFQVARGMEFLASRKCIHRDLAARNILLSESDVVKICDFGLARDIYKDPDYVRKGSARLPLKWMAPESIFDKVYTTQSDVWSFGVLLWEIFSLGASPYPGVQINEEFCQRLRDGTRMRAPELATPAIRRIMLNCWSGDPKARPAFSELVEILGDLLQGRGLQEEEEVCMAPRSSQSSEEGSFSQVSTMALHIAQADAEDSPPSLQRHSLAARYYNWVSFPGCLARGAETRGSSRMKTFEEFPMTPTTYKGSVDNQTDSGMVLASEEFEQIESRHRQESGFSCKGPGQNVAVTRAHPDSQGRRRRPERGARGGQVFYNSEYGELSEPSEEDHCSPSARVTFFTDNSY
Chain of Serine/threonine-protein kinase PLK1 (Homo sapiens) (P53350 whole entry): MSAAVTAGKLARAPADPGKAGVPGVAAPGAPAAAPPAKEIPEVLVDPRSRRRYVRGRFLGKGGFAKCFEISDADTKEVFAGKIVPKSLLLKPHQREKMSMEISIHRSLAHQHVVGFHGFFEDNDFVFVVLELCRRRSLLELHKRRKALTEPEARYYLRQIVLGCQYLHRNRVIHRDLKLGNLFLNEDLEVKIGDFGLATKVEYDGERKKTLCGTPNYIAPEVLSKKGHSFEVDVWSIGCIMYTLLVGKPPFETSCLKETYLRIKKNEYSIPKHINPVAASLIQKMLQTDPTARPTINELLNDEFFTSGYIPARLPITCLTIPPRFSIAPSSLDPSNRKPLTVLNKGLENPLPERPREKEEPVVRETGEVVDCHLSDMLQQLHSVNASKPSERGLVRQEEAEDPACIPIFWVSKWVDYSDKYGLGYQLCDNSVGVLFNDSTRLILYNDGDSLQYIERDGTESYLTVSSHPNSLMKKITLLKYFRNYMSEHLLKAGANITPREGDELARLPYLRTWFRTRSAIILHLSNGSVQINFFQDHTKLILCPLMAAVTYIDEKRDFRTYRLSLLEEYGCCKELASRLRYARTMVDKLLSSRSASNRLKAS
Chain of Tyrosine-protein kinase Fyn (Homo sapiens) (P06241 2-537 limits assumed): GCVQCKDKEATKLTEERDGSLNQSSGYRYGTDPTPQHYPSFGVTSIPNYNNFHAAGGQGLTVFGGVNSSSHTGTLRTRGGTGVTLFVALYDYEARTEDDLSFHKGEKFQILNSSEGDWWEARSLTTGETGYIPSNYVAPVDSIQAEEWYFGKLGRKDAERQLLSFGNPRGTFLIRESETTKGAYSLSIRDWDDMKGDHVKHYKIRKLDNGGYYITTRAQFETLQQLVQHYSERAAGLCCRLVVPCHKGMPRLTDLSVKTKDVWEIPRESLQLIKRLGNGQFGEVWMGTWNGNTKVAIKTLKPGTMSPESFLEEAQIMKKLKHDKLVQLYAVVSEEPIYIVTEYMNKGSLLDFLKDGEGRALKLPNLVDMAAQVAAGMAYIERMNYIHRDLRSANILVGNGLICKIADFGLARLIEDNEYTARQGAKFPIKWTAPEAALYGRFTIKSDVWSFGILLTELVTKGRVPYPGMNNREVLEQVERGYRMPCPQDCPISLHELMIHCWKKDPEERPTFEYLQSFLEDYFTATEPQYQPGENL

Consider `COc1ccc(-c2cc3c(N)ncnc3o2)cc1`, for which the inhibition in test [1] is 2.28%; in test [2] it was -1.11%; in [3], -1.15%; in test [4], 0.22%; in [5], 1.63%; in [6], 0.51%. The inhibition in [7] worked out at 4.44%; in test [8] it was 2.06%; in test [9], 17.9%; in test [10], 0.82%.

As to `Cc1ccc(O)cc1Nc1ccnc2cc(-c3ccccn3)ccc12`, the inhibition in [1] is -1.26%; in [2] it was 3.38%; in test [3], 4.98%; in test [4], 6.34%; in test [5], 4.47%; in test [6], 62.5%. The inhibition in [7] stood at 88.8%; in [8], 4.3%; in [9], 20.4%; in [10] it was 55.6%.

On to `CCn1c(-c2nonc2N)nc2cnc(Oc3cccc(NC(=O)c4ccc(N(C)C)cc4)c3)cc21`, for which the inhibition in test [1] amounted to 5.29%; in test [2] it was 1.86%; in test [3] it was 1.97%; in [4], 3.52%; in test [5], 0.83%; in [6], 0.61%. Moreover, the inhibition is 2.01% in test [7], -0.02% in test [8], 0.23% in test [9] and 1.66% in test [10].

For `COc1cc(/C=N/Nc2ncnc3[nH]ncc23)ccc1O`, the inhibition in [1] worked out at 7.86%; in [2] it was 0.7%; in test [3] it was 7.67%; in [4], 4.54%; in test [5], 34%; in test [6], 2.46%. The inhibition in [7] stood at 26.1%; in test [8] it was 7.59%; in [9], 34.4%; in test [10] it was 8.72%.

On to `Fc1ccc(-c2cc(-c3c[nH]nc3-c3ccccn3)ccn2)cc1`, for which the inhibition in [1] is 12.6%; in test [2], 3.3%; in test [3], 3.1%; in test [4], 11.3%; in test [5] it was 0.71%; in test [6], -1.38%. The inhibition in test [7] was 1.05%; in test [8], 0.08%; in [9], 3.27%; in [10] it was 3.45%.

As to `O=C(Nc1n[nH]c2cc(-c3ccc(F)cc3)ccc12)C1CC1`, the inhibition in [1] turned out to be 6.43%; in [2], 2.87%; in [3], 1.93%; in test [4], 6.08%; in test [5], 1.98%; in [6] it was 1.27%. The inhibition in test [7] turned out to be 1.78%; in [8], 1.64%; in test [9], 1.6%; in [10], 2.62%.

With `Fc1ccc(-c2nn3ccccc3c2-c2ccncc2)cc1`, the inhibition in test [1] was 1.86%; in test [2], 1.11%; in test [3], 0.66%; in [4], 1.74%; in [5], 1.27%; in test [6], -0.54%. The inhibition was 1.83% in test [7], -0.59% in test [8], 7.67% in test [9] and 0.52% in [10].

Take `c1cc(-c2cnn3nc(N4CCOCC4)ccc23)nc(NC2CC2)n1`: the inhibition in test [1] is -2.57%; in [2], 2.55%; in [3], 2.08%; in test [4] it was 18.4%; in test [5], 37.5%; in test [6], 5.93%. Further, the inhibition worked out at 29.9% in test [7], 6.94% in [8], 33.7% in [9] and 0.47% in test [10].

Take `CC(=O)Nc1cccc(C#Cc2cncnc2Nc2ccc(OCc3cccc(F)c3)c(Cl)c2)c1`: the inhibition is 2.42% in [1]; 2.3% in test [2]; 2.89% in test [3]; 3.58% in test [4]; -2.98% in test [5]; 2.87% in test [6]. The inhibition in test [7] stood at 3.83%; in [8] it was 0.82%; in test [9], 4.6%; in test [10], 0.68%.

`COC(=O)Nc1nc2ccc(S(=O)(=O)c3ccc(NC(=O)Nc4cc(C(F)(F)F)ccc4F)cc3)cc2[nH]1`: the inhibition stood at 7.16% in test [1]; 3.83% in test [2]; 2.15% in test [3]; 5.04% in test [4]; 7.26% in test [5]; 0.23% in [6]. Besides, the inhibition in [7] is 0.36%; in test [8] it was -1.07%; in test [9], 2.06%; in [10] it was 1.02%.

Take `CCNC(=O)O[C@H]1CN[C@H](C#Cc2cc3ncnc(Nc4ccc(OCc5cccc(F)c5)c(Cl)c4)c3s2)C1`: the inhibition in test [1] is 4.6%; in test [2] it was 3.22%; in test [3] it was 3.29%; in test [4], 2.67%; in test [5], 2.57%; in test [6] it was 5.21%. Also, the inhibition was -0.66% in [7], 3.01% in test [8], 2.53% in [9] and 3.33% in test [10].

On to `CS(=O)(=O)CCNCc1coc(-c2ccc3ncnc(Nc4ccc(OCc5ccccc5)cc4)c3c2)c1`, for which the inhibition in test [1] is 15.4%; in [2], 4.26%; in [3] it was 5.02%; in [4], 5.49%; in test [5], 4.15%; in test [6] it was 4.45%. In addition, the inhibition in test [7] was found to be 2.92%; in test [8], 0.22%; in test [9] it was 7.42%; in [10], 1.47%.

In the case of `CC1=C(C(=O)Nc2cc(Cl)c3[nH]ncc3c2)C(c2ccc(C(F)(F)F)cc2)CC(=O)N1` (stereo not given), the inhibition is 8.4% in test [1]; 4.17% in [2]; 4.12% in [3]; 5.88% in [4]; 1.66% in test [5]; -0.3% in test [6]. Also, the inhibition in test [7] is -1.34%; in [8], 5.21%; in test [9], 1.8%; in [10] it was 0.13%.

For `N#Cc1c(NC(=O)c2ccc(F)cc2)sc2c1CCCC2`, the inhibition turned out to be 0.67% in test [1]; 4.32% in test [2]; 2.6% in [3]; 4.36% in [4]; 2.85% in test [5]; 0.08% in [6]. In addition, the inhibition was -0.81% in [7], 0.56% in test [8], -0.85% in [9] and -0.49% in test [10].

On to `CCc1nn2ncccc2c1-c1ccnc(NC2CC2)n1`, for which the inhibition was 9.21% in [1]; 1.29% in [2]; 4.87% in [3]; -1.9% in test [4]; 8.73% in [5]; 4.93% in [6]. Further, the inhibition came to 4.12% in test [7], 2.72% in [8], 4.83% in test [9] and 1.74% in test [10].

For the molecule `CCCN1CCC(c2ccc(Nc3nc(Nc4cc(F)ccc4C(N)=O)c4cc[nH]c4n3)c(OC)c2)CC1`, the inhibition in [1] is 32.5%; in test [2] it was 12.5%; in test [3] it was 49.8%; in test [4], 81.5%; in test [5] it was 56%; in test [6], -1.93%. The inhibition in test [7] was 2.22%; in [8], 34.3%; in test [9] it was 81.5%; in [10] it was 3.91%.

Source of the values: ChEMBL document CHEMBL1961873, “Compounds: GSK PKIS; Assays: Nanosyn kinase panel” (2012).
